# High-throughput results from PubChem BioAssay.
# An excerpt weighted towards active compounds, which were near 27% of everything screened.
# CYP2C9 activ: increases human cytochrome P450 2C9 activity. P11712. recombinant CYP2C9, luciferin-H conversion, luminescence; stronger effect = higher value; factor 1 = untreated enzyme, 0 = blocked. activation factor at 5 µM. 1.4% of 96,000 active;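 active = activation factor of 2 or more for CYP2C9 at a 5 µM dose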;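 note: 0 = sulfaphenazole-blocked wells and 1 = vehicle-only wells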
# Target sequence (P11712 whole entry, looked up): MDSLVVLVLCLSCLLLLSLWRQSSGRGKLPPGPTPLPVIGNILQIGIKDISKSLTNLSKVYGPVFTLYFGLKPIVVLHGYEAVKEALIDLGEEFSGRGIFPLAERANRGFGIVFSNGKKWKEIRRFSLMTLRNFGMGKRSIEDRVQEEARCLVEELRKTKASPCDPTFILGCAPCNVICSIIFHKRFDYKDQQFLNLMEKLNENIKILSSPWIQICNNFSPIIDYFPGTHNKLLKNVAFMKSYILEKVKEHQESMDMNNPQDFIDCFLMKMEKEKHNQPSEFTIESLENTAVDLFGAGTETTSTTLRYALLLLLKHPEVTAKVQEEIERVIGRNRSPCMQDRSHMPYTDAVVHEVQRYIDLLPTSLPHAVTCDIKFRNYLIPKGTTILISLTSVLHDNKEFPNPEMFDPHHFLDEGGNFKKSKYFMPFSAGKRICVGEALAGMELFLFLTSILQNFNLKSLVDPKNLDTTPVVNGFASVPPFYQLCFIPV
# CYP2C19 activ: cytochrome P450 2C19 (human) activation | P33261 | AID 1025 | 96,000 tested, under 10 active | activation factor at 5 µM | recombinant CYP2C19, luciferin-H EGE luminescence; stronger effect = higher value; 0 = fully inhibited enzyme, 1 = untreated enzyme;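 active = activation factor of at least 2 at 5 µM in the primary screen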;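 note: 0 = wells with 2.5 mM tranylcypromine and 1 = vehicle-only wells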
# CYP2C19 inhib: blocks human cytochrome P450 2C19; P33261; CYP2C19 Supersomes, luciferin-H EGE luminescence, 30 min; inhibition, % at 5 µM; 21% of 96,000 active; AID 778;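 active = CYP2C19 inhibition above a set limit at 5 µM in the primary screen, cut at about 50% in these data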;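 note: plate controls were negative control wells for no effect and 2.5 mM tranylcypromine positive control for full effect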
# Cav3 T inh: human Cav3.2 channel inhibition, primary screen; O95180; Cav3.2-expressing cells, Fluo-4 calcium fluorescence FDSS; stronger effect = lower value; B-score at 10 µM; 4% of 100,000 active;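 active = single-dose well whose peak fluorescence ratio is a statistical outlier from its plate by either plate-standardised score or position-corrected B-score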
# CYP2C9 inhib: human CYP2C9 inhibition; 20% of 96,000 active; P11712; CYP2C9 Supersomes, luciferin-H conversion, luminescence; inhibition, % at 5 µM; AID 777;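 active = blocking of liver enzyme CYP2C9 beyond about 50% at 5 µM, limit read from the data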
# * hit, by the source's call; . = no result given.
SMILES,CYP2C9 activ,CYP2C19 activ,CYP2C19 inhib,Cav3 T inh,CYP2C9 inhib
CC1(C)NC(=O)N(CCCCOc2ccc3ccccc3c2Cl)C1=O,1.2,0,95*,-1.3,-24
COC(=O)c1cc(NC(=O)C2CC=CCC2C(=O)O)cc(C(=O)OC)c1 (stereo not drawn),0.6,1,-5,0.2,38
COc1ccc(NC(=O)CSc2nnc(-c3ccccc3)n2Cc2ccco2)cc1OC,0.7,0.8,16,0.35,28
CCn1c(SCC(=O)c2ccc(O)c(O)c2)nnc1-c1ccccc1OC,1.3,0.3,67*,1.1,-28
O=C(O)C[C@H]1c2cc(F)ccc2S(=O)(=O)N1C1CCCCC1,.,.,.,1.8,.
CCCOC(=O)C1=C(C)NC2=C(C(=O)CCC2)C1c1ccc(N(C)C)cc1 (stereo not drawn),0.4,0.8,22,-0.32,56*
CC(C)Oc1ccc(S(=O)(=O)N(C(C)C)C(C)C)cn1,.,.,.,-0.59,.
COc1ccc(NC(=O)c2oc3ccccc3c2NC(=O)c2ccco2)cc1,0.8,0.4,60*,-1.7,19
CCOC(=O)CCc1c(C)c2ccc(OCc3nn[nH]n3)cc2oc1=O,0.3,0.6,38,0.12,71*
Cc1cccc(CS(=O)(=O)Cc2ccc(C(=O)NCCN3CCCCC3C)o2)c1 (stereo not drawn),0.8,0.9,6,-0.71,19
O=C1CN(C(=O)c2ccc(Br)o2)C(c2ccc(F)cc2)c2cc(Cl)ccc2N1 (stereo not drawn),0.3,0.6,36,-6.8*,73*
FC(F)(F)c1cccc(-n2cccc2/C=N/n2cnnc2)c1,0.8,0.6,44,0.29,20
O=C(COC(=O)c1cccnc1Cl)c1cccc(Cl)c1,1,0.4,56*,-0.99,2
Cc1ccc2c(c1)c1c3n2CCCN(Cc2ccccc2)C3CCC1 (stereo not drawn),0.7,0.4,61*,0.41,32
COc1ccccc1Nc1nc(N)nc(CSc2nnc(C)s2)n1,0.8,1,-4,0.25,17
CCNC(=O)n1nccc1C(C)Oc1ccccc1 (stereo not drawn),0.5,0.5,55*,0.084,46
C=CCNc1oc(-c2cccs2)nc1C#N,1.5,0.3,72*,0.68,-46
COc1ccc(N(C(=O)Cn2nnc(-c3ccc(Cl)cc3)n2)C(C(=O)NCC2CCCO2)c2ccc(C)cc2)cc1 (stereo not drawn),0.9,1.1,-12,0.024,7
CCCn1c(=O)c2ccccc2n2c(SCCOc3ccc(C)cc3)nnc12,0.6,0.5,47,-3.3,36
O=C(c1ccc2ccccc2c1)N1CCN(c2ccc([N+](=O)[O-])c(N3CCOCC3)c2)CC1,0.3,0.5,46,-0.35,65*
CC(C)(CNc1ccc([N+](=O)[O-])cc1Cl)CNS(C)(=O)=O,0.6,0.5,55*,0.27,44
O=C(Nc1ccccc1F)c1ccc(CNS(=O)(=O)c2cccc(C(F)(F)F)c2)cc1,1.3,1,-1,.,-31
Cc1cc(NC(=O)CN2CCC(n3nnc4cc(C(F)(F)F)ccc43)CC2)no1,0.1,0.2,78*,-0.37,86*
Cc1ccc(S(=O)(=O)N2C(=O)CCC2C(=O)Nn2cnnc2)cc1 (stereo not drawn),1.2,1.1,-11,0.64,-23
O=C(CSc1ncnc2c1oc1ccccc12)N1CCc2ccccc2C1,0.8,0.9,12,.,18
SMILES,CYP2C9 activ,CYP2C19 activ,CYP2C19 inhib,Cav3 T inh,CYP2C9 inhib
CCCCNS(=O)(=O)c1ccc2nc(SCC(=O)c3ccccc3OC)[nH]c2c1,0.1,0.1,94*,-4,94*
C/C=C1\COC(C(=O)NCc2cccc(OC)c2OC)(C(F)(F)F)C=C1C=C1CCCCC1 (stereo not drawn),.,.,.,-4.2*,.
CC(C)(C)n1nnnc1C(c1cccs1)N1CCN(Cc2ccccc2)CC1 (stereo not drawn),1,1.1,-5,1.5,-4
CO/N=C(\c1nonc1N)N1CCN(c2ccc(Cl)cc2[N+](=O)[O-])CC1,0.2,0.2,77*,.,76*
Cc1nn(C/C(C#N)=N\O)c(C)[n+]1N,1.2,1.1,-12,-0.21,-17
Cc1ccc(-c2nnc(SCC(=O)Nc3ccccc3N3CCOCC3)o2)cc1,1,0.9,6,0.012,-1
Nc1cccc2c1C(=O)N(C(=O)c1ccc(S(=O)(=O)N3CCCCCC3)cc1)C2=O,0.4,0.7,29,-0.11,57*
Clc1ccc(Cn2cccc2C2=NCCO2)cc1,0.7,0.3,67*,-0.93,35
CC(C)(C)C(=O)c1sc2nc(-c3cccs3)cc(C(F)(F)F)c2c1N,0.9,1.1,-10,-8.3*,14
Cc1nnc(OCc2nc3ccccc3n2C)c2ccccc12,0.4,0.6,38,0.3,59*
CCC(CC)C(=O)Nc1cc(C(=O)NCCc2ccccc2)ccc1Cl,0.5,0.7,31,0.075,46
Cn1c(=O)cc(OCCCC(=O)N2CCN(c3ccccc3)CC2)c2ccccc21,0.4,0.2,80*,.,61*
O=C(c1ccc(Cl)nc1)N1CCc2ccccc2C1,0.5,0,98*,-1.1,47
CCOC(=O)N1CCN(C(=O)c2ccc3c(c2)N(CC)CCS3)CC1,0.2,1,4,0.52,78*
CC(=O)c1ccc(N2CCN(C(=O)COc3ccccc3F)CC2)c(F)c1,.,.,.,0.017,.
CCCCN(Cc1cc2cc(OC)ccc2[nH]c1=O)C(=O)c1ccccn1,0.5,0.5,49,0.0077,48
COc1cc(NC(=O)c2ccco2)c(OC)cc1NC(=O)Nc1ccccc1Cl,0.4,0.2,85*,0.27,60*
COC(=O)Nc1ccc(OCc2ccccc2)cc1,0.8,0.5,46,-0.11,20
O=c1c2ccccc2nc(SCc2nnc(-c3ccccc3Br)o2)n1-c1ccccc1,.,.,.,-0.62,.
CN(C)c1ccc(C(=O)OCC(=O)NC2CCCCC2)cc1,0.9,0.1,88*,0.31,13
COC(=O)N/N=C(\C)c1ccc(Br)cc1,1,1,-2,-0.45,-2
N#Cc1c2n(c3c(=O)n(Cc4ccccc4)cnc13)CCCC2,0.2,0,98*,1.8,82*
CC(C)Sc1oc(-c2ccco2)nc1S(=O)(=O)c1ccc(F)cc1,.,.,.,-5.3*,.
COc1ccc(CCNC(=O)c2cnc3n(c2=O)CCS3)cc1OC,.,.,.,0.091,.
CCOc1ccc(S(=O)(=O)Nc2cccc(N(C)S(C)(=O)=O)c2)cc1,1.2,0.1,93*,-0.0082,-20
COCCNc1nc2c(c(=O)n(Cc3ccc(OC)cc3)c(=O)n2C)n1C,1.4,1.1,-10,-0.21,-40
CCOCC(=O)Nc1cccc(C(=O)OCC)c1,0.9,0.8,21,-0.21,15
CC1=C(C(=O)Nc2ccccn2)C(c2cccnc2)n2nnnc2N1 (stereo not drawn),1,1,2,1.3,4
CCN(CC)S(=O)(=O)c1ccc(N=Nc2c(C)[nH]n(C(N)=S)c2=O)cc1,.,.,.,0.28,.
COc1ccc(-n2nnc3c(=O)n(Cc4cc(C)ccc4C)cnc32)cc1,0.3,0.6,36,-2.4,72*
